Only some compounds are listed: those with a hit (about 1.8% of all), similar ones and a draw of the others.
TrxR1 substrate = qHTS Assay for Substrates of Mammalian Selenoprotein Thioredoxin Reductase 1 (TrxR1): qHTS | Thioredoxin reductase 1, cytoplasmic (Rattus norvegicus), O89049 | AID 588456, 2011 | 0.01% of 390,000 active | Potency, µM (titrated, usually from 114 µM), for inactives: at the highest dose activity change, negative = substrate turnover | purified TrxR1 substrate turnover, NADPH consumption readout; note: nearly all actives have a fitted effect of over 50% in size
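Rat TrxR1, dispensed at 90 nM, was prereduced with 400 uM NADPH (final) for 5 min at ~22 deg C, then incubated with compound 15 min before 400 uM selenite. A first-read NADPH fluorescence drop versus no-compound background flagged substrates.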
KAT2A inh = qHTS Assay for Inhibitors of GCN5L2; Histone acetyltransferase KAT2A (Homo sapiens), Q92830; GCN5L2 HAT assay, ThioGlo1 CoA-SH fluorescence; Potency, µM (highest dose often 58.9 µM), for inactives: at the highest dose activity change, negative = inhibition, hits mostly inhibitors; 0.21% of 390,000 active; AID 504327, 2011
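Preincubate 20nM GCN5L2 with compound 15 min, RT → add 50uM ThioGlo1 + 75uM H3(1-25) + 70uM acetyl-CoA → read fluorescence 0 and 20 min. Primary qHTS; fluorescent artifacts likely.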
VDR inhibitor = Inhibitors of the vitamin D receptor (VDR): qHTS. Vitamin D3 receptor (Homo sapiens), P11473. VDR-SRC2-3 peptide fluorescence polarization, 2 h. Potency, µM, for inactives: max response, negative = inhibition, usual class: inhibitors. 0.93% of 400,000 active
Target sequence (P11473 whole entry, looked up): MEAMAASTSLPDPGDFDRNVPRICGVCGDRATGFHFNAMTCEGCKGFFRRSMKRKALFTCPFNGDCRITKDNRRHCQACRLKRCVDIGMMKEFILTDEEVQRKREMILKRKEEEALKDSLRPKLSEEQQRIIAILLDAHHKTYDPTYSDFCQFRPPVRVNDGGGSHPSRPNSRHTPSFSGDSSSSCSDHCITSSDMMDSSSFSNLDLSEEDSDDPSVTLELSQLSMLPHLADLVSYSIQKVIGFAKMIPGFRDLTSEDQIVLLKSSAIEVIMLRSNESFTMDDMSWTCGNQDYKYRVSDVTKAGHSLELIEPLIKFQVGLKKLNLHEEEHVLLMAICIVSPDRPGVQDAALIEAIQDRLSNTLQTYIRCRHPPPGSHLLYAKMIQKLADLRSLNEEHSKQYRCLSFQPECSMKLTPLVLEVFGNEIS
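Inhibition of the VDR/SRC2-3 peptide interaction is quantified by fluorescence polarization. Compounds (23 nl, pintool) incubate with the reagents for 2 hours at ambient room temperature.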
TrxR1 inh = qHTS Assay for Inhibitors of Mammalian Selenoprotein Thioredoxin Reductase 1 (TrxR1): qHTS. Thioredoxin reductase 1, cytoplasmic (Rattus norvegicus), O89049. recombinant rTrxR1, NADPH fluorescence consumption, selenite substrate. Potency, µM (doses to about 114 µM), for inactives: at the highest dose activity change, negative = inhibition, hits mostly inhibitors. 1% of 390,000 active. AID 588453, 2011; note: nearly all actives have a fitted effect of over 65% in size
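Rat TrxR1 (90 nM in the dispensed reagent) was pre-reduced with 400 uM NADPH for 5 min at room temperature, then incubated with compound for 15 min. After 400 uM selenite was added, NADPH fluorescence (Ex 340/Em 450 nm) was followed for 8 min.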
* = called active by the depositor; u = inconclusive; x = no result shown; [ ] = another dose, or the depositor's remark. Calls come from the whole dose curve; as a rule, active = well fitted curve in the direction sought with a large enough effect; inconclusive = small, poorly fitted or top-dose-only effect, or another doubt; inactive = no such curve, though single readings can be large; an effect the other way counts as inactive or inconclusive. % is set by controls: 0 for no effect and ±100 for the full control effect; potency is the fitted concentration of half-maximal effect.

SMILES	TrxR1 substrate	KAT2A inh	VDR inhibitor	TrxR1 inh
Cc1sc2ccccc2[n+]1CCCCBr	5%	x	x	179%
O=C1c2cccnc2-c2ncccc21	13%[57.1 µM]	-3%	5%	4%[57.1 µM]
CCc1nnc(NC(=O)c2nc(SCc3ccccc3F)ncc2Cl)s1	-4%	-15%	4%	9%
CNc1nc(-c2cccc(NS(C)(=O)=O)c2)nc2ccccc12	x	u	45µM*	x
COc1ccc(CN(Cc2ccccc2)C(=O)c2ccncc2)cc1COc1ccc(NC(C)=O)cc1	1%	x	-17%	-6%
CN[C@@H]1[C@H](O[C@@H]2O[C@H](C)[C@@](O)(CO)[C@H]2O[C@H]2[C@H](O)[C@H](O)[C@H](N=C(N)N)[C@@H](O)[C@@H]2N=C(N)N)O[C@@H](CO)[C@H](O)[C@H]1O	x	-5%	50µM*	x
COc1ccc(/C=C/C(=O)c2ccncc2)c2ccccc12	-5%	-6%	25µM*	-35%
O=C1NC(=O)/C(=C\c2ccc(N3CCOCC3)o2)N1	-22%	-9%	25µM*	8.9µM*
COc1cc2c(cc1OC)C(C)N(C(=O)c1cc3c(=O)oc4ccc(C)cc4c3s1)CC2 (configuration not stated)	25%	-1%	4%	79µM*
Cc1cccc(/C=C/C(=O)c2ccc(NC3=NCCCS3)cc2)c1	-7%	-13%	20µM*	7%
CN1CC[C@@]2(CCCN(C(=O)c3cccc(F)c3)C2)C1	x	1%	-2%	x
COc1ccc(C(O)(CCc2ccccc2)CCN2CCCCC2)cc1 (configuration not stated)	7%[57.1 µM]	-8%	-6%	8.9µM*
COc1cc(/C=C2/SC(=S)NC2=O)ccc1OS(=O)(=O)c1ccc(C)cc1	4%[57.1 µM]	u	50µM*	-12%[57.1 µM]
Cc1ccc(S(=O)(=O)N(CC(=O)NCCC2=CCCCC2)Cc2ccccc2)cc1	0%	-11%	1%	14%
CCCCN(C(=O)c1ccc(-c2ccc([N+](=O)[O-])cc2)o1)c1c(N)n(CC(C)C)c(=O)[nH]c1=O	-7%	-4%	32%	-13%
COc1cc(Cl)c(C)cc1NC(=O)CSc1ncc(S(=O)(=O)c2ccc(C(C)(C)C)cc2)c(=O)[nH]1	-5%	18µM*	-14%	-19%
O=C(Nc1c(Cl)cc([N+](=O)[O-])cc1Cl)c1cc(Cl)ccc1O	-3%	x	0%	2%
CCOC(=O)C1=C(C)NC2=C(C(=O)C(C(=O)OCC)C(c3ccco3)C2)C1c1ccccc1C (configuration not stated)	37%	x	x	22%
Cc1cc(C)n2nc3nc(N4CCCCC4)nc(-c4ccco4)c3c2n1	3%[57.1 µM]	-8%	-17%	10µM*
O=C1c2oc3ccccc3c(=O)c2C(c2cccc(O)c2)N1CCCN1CCOCC1 (configuration not stated)	4%	1%	-26%	45µM*
COc1cc2nc(N3CCN(C)CC3)nc(NC(C)C)c2cc1OC	46%	x	x	u
CCOC(=O)c1c(NC(=O)c2ccccc2Cl)sc2c1CCCC2	-14%[57.1 µM]	-5%	12%	-19%[57.1 µM]
COC(=O)c1cc(=O)nc2sc(-c3ccc(F)cc3)nn12	28%	-18%	45µM*	0%
CCCc1nc2sc3c(SCC(=O)NCc4ccco4)ncnc3c2c2c1CCC2	2%	u	-30%	45µM*
Cc1ccccc1-c1nc2c(=O)n(C)c(=O)nc-2n(C)n1	13µM*	x	-22%	14µM*
SMILES	TrxR1 substrate	KAT2A inh	VDR inhibitor	TrxR1 inh
COc1ccccc1-c1noc(-c2ccc(N3CCN(c4ccccc4)CC3)c([N+](=O)[O-])c2)n1	0%	-2%	20%	2%
C/C=C/C(=O)N1CC2(CC(c3cccc(NC(=O)CCCCC)c3)=NO2)C[C@H]1C(N)=O (some centres not stated)	x	22%	x	x
CCc1ccc(-c2nc(CS(=O)CC(=O)NCc3ccccc3)c(C)o2)cc1 (configuration not stated)	2%	-13%	-27%	32µM*
O=C(CCCc1ccccc1)NCCc1ccccc1	-4%	2%	5%	16%
O=C(NC1CCCCC1)c1cnn2c(C(F)(F)F)cc(-c3ccco3)nc12	15%	-10%	-11%	3.5µM*
Cc1cc2nc(-c3ccc(SCC(=O)N4CCN(C(=O)c5ccco5)CC4)nc3)[nH]c2cc1C	43%	u	-6%	13µM*
CCn1c(SCC(=O)N/N=C/C=C/c2ccco2)nnc1-c1ccccc1	-7%	-12%	-18%	35µM*
Fc1ccc(Nc2c3c(nc4nncn24)CCC3)cc1	-2%	-1%	-5%	-29%
CCOC(=O)c1c(NC(=O)c2ccc(OCC)c(Br)c2)sc2c1CCCC2	6%	2%	-4%	18%
O=C(CC1Sc2ncnn2C1=O)Nc1ccccc1 (configuration not stated)	7%	0%	-3%	4.5µM*
